# Laboratory results: PubChem BioAssay (NCATS)
# Several values for one entry are separate records, joined by “and”; a condition that tells them apart may be missing. Equal values may be shown once. Records with an inconclusive call do not appear. A call without a number means that no potency is given here. Activity calls are given as the source filed them. Unless noted, calls come from the whole dose curve; as a rule, active = well fitted curve in the direction sought with a large enough effect; inconclusive = small, poorly fitted or top-dose-only effect, or another doubt; inactive = no such curve, though single readings can be large; an effect the other way counts as inactive or inconclusive.
# How the values were obtained:
# [1] = Validation screen for small molecules that induce DNA re-replication in SW480 colon adenocarcinoma cells (AID 504364); note: potency is the fitted concentration of half-maximal effect
# In short: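 Cells are treated 48 hr with test compound, stained 40 min with Hoechst at 37 C, and scanned for nuclear fluorescence; compounds inducing re-replication increase nuclei with elevated intensity.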
# [2] = target: Peptidyl-prolyl cis-trans isomerase NIMA-interacting 1 (Homo sapiens) (UniProt Q13526); experiment: qHTS Validation Assay to Find Inhibitors of Pin1 (AID 504536; active = well fitted inhibition curve with a large enough effect in the polarisation, with a control signal flat, not every such curve was filed as active; the % refers to the polarisation; note: potency is the fitted concentration of half-maximal effect)
# Peptidyl-prolyl cis-trans isomerase NIMA-interacting 1 (Homo sapiens), sequence (Q13526 whole entry, looked up): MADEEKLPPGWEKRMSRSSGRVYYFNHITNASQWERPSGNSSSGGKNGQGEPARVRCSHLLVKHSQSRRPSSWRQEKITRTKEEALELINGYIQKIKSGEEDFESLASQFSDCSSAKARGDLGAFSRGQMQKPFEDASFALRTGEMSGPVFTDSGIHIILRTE
# In short: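 Fluorescence polarization competition: compounds (titration) displace HiFluor-488-labeled Pin1-1b peptide from Pin1 (0.3 uM final) in pH 7.5 HEPES buffer with DTT, 10 min at room temperature; %Activity normalized to no-enzyme wells, curves fitted.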
# [3] = target: Phosphoglycerate kinase, glycosomal (Trypanosoma brucei brucei) (UniProt P07378); experiment: qHTS Validation Assay to Find Inhibitors of Phosphoglycerate Kinase (AID 504547)
# Phosphoglycerate kinase, glycosomal (Trypanosoma brucei brucei), sequence (P07378 whole entry, looked up): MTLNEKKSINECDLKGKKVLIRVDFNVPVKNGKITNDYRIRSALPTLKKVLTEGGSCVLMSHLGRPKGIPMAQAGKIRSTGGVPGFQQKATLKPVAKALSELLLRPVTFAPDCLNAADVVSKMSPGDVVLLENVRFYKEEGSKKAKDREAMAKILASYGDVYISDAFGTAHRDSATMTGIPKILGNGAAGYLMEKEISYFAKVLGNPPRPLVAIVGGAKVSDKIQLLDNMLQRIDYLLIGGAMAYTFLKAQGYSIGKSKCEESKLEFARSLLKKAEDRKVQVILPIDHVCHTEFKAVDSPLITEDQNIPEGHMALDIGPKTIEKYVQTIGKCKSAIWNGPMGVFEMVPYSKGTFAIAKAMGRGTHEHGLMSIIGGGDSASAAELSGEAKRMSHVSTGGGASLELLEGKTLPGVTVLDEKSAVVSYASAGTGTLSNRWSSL
# In short: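 Inhibition of the enzyme is judged by a Kinase-Glo Plus luminescent signal following a one-hour incubation at room temperature. Because 1,3-BPG is unstable, it is made in situ by GAPDH at 100nM final; no-PGK wells define the baseline.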
# [4] = target: Ubiquitin carboxyl-terminal hydrolase 1 (Homo sapiens) (UniProt O94782); experiment: Inhibitors of USP1/UAF1: Pilot qHTS (AID 504865); note: nearly all actives have a fitted effect of over 35% in size; note: potency is the fitted concentration of half-maximal effect
# Ubiquitin carboxyl-terminal hydrolase 1 (Homo sapiens), sequence (O94782 whole entry, looked up): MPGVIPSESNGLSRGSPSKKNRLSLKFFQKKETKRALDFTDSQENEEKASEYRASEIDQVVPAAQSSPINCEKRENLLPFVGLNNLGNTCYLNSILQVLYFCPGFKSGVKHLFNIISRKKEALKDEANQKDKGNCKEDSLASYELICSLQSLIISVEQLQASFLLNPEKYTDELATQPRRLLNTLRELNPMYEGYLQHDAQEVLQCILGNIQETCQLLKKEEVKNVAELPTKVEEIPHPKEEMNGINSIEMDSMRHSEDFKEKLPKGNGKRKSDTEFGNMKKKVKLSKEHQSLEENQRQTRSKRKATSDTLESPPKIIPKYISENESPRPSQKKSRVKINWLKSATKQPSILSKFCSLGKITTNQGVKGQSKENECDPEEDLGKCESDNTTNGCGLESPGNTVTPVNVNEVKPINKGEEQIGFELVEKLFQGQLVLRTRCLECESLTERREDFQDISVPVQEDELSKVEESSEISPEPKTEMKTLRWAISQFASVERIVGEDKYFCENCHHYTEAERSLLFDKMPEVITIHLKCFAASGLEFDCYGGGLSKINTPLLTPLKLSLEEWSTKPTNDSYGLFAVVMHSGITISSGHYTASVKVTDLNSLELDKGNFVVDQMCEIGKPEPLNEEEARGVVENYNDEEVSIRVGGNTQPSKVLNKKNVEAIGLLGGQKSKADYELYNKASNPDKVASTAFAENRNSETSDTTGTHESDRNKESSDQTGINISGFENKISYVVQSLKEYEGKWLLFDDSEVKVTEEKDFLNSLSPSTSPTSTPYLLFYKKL
# In short: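 USP1/UAF1 complex at 1 nM preincubated 15 min at room temperature with compound, then Ub-Rho substrate added at 150 nM final. Fluorescence (480/540 nm) read kinetically in 50 mM HEPES pH 7.8, 0.5 mM EDTA, 1 mM TCEP, 0.1 mg/ml BSA, 0.01% Tween-20.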
# [5] = qHTS for Inhibitors of ATXN expression: Validation of Cytotoxic Assay (AID 588349);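 note: cells exposed to compound for 72 hr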
# In short: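 HEK293, compound dose series, 72 hr / 37 degrees C; viability via CellTiter Glo (intracellular ATP).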
# [6] = qHTS for Inhibitors of ATXN expression: Validation (AID 588378); note: nearly all actives have a fitted effect of over 75% in size; note: potency is the fitted concentration of half-maximal effect
# In short: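 HEK293 cells carrying ATXN2-firefly luciferase reporter, treated with compound 24 h at 37 °C. Viability read first by CellTiter-Fluor (405/525 nm), then reporter expression by Bright-Glo luminescence; controls were a known ATXN2 expression inhibitor and a luciferase inhibitor.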
# [7] = target: phosphoglycerate mutase (Leishmania major) (UniProt Q4Q090); experiment: qHTS Validation Assay to Find Inhibitors of Phosphoglycerate Mutase (AID 504548); details: Potency: inhibition qHTS; note: series mostly up to about 58 µM
# phosphoglycerate mutase (Leishmania major), sequence (Q4Q090 1-553): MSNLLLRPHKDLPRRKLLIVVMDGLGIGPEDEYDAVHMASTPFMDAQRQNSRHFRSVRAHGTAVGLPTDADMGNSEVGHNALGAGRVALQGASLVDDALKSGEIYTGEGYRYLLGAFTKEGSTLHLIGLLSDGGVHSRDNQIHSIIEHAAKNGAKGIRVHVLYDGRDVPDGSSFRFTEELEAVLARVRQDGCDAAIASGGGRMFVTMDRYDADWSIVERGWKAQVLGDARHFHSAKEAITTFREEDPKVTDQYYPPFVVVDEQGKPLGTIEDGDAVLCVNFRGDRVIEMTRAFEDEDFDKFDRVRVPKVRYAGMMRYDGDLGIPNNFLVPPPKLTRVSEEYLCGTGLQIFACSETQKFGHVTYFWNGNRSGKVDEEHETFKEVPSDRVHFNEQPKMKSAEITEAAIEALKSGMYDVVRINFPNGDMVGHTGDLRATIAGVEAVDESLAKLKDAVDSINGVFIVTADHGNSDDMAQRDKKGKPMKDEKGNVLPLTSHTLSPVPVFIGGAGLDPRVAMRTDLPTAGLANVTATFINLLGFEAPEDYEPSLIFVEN
# In short: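 Lm PGAM 1.25nM final; 100 mM TEA pH 7.6, 5 mM MgCl2, 0.01% Tween-20; 45 min RT; Kinase-GloPlus, 10 min; end-point luminescence. Enzyme-free wells as negative controls.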
SMILES,Potency [1],Potency [2],Potency [3],Potency [4],Potency [5],Potency [6],Potency [7]
O=C(O)c1cc(=O)c2ccccc2[nH]1,inactive,inactive,inactive,inactive,inactive,inactive,–
CC1(C)CCC=[N+]1[O-],inactive,inactive,inactive,inactive,inactive,–,–
O=c1[nH]c2cc(Cl)c(Cl)cc2[nH]c1=O,inactive,inactive,inactive,inactive,inactive,–,–
COc1ccc(NC(=O)/C=C/c2ccc(Cl)cc2)cc1,inactive,inactive,–,–,–,inactive,–
N#C/C(=C\c1ccc(O)c(O)c1)C(=O)NCc1ccccc1,inactive,–,inactive,–,–,–,–
O=c1[nH]c2cc([N+](=O)[O-])c([N+](=O)[O-])cc2[nH]c1=O,inactive,inactive,inactive,inactive,inactive,inactive,–
Cn1cc(C2=C(c3ccc(Cl)cc3Cl)C(=O)NC2=O)c2ccccc21,inactive,–,inactive,23.8 µM (active),inactive,inactive,–
CCCCCC(O)c1cccc(OCc2ccc3ccccc3n2)c1 (configuration not stated),inactive,–,inactive,–,–,–,inactive
Clc1ccc(N2CCN(Cc3c[nH]c4ncccc34)CC2)cc1,inactive,inactive,inactive,50.1 µM (active),inactive,–,–
O=C(Nc1cccc(C(=O)Nc2ccc(S(=O)(=O)O)c3cc(S(=O)(=O)O)cc(S(=O)(=O)O)c23)c1)Nc1cccc(C(=O)Nc2ccc(S(=O)(=O)O)c3cc(S(=O)(=O)O)cc(S(=O)(=O)O)c23)c1,inactive,6.75 µM (active),–,28.2 µM (active) and 12.6 µM (active),inactive,inactive,inactive
CC(C)Cc1ccc([C@H](C)C(=O)O)cc1,inactive,inactive,inactive,inactive,inactive,inactive,–
CN(C)c1ccc(/C=C2\C(=O)Nc3ccccc32)cc1,inactive,inactive,inactive,inactive,inactive,–,–
O=C(O)/C=C/C(O)c1ccc(Cl)cc1 (configuration not stated),inactive,–,inactive,inactive,inactive,inactive,–
O=Nc1ccc2oc(=O)ccc2c1,–,inactive,inactive,–,–,–,–
C=C[C@H]1CN2CC[C@@H]1C[C@@H]2[C@@H](O)c1ccnc2ccc(OC)cc12,–,inactive,inactive,–,–,–,–
NO,inactive,inactive,inactive,inactive,inactive,inactive,–
CCCCCCCC/C=C\CCCCCCCC(=O)NCCO,inactive,inactive,inactive,–,inactive,inactive,–
CC(=O)SCC[N+](C)(C)C,inactive,inactive,inactive,inactive,inactive,inactive,–
CCCCN1CCC(n2c(=O)[nH]c3ccccc32)CC1,inactive,inactive,inactive,inactive,inactive,inactive,–
CC(C)NCC(O)COc1cccc2ccccc12 (configuration not stated),inactive,inactive,–,inactive,–,–,–
Ic1ccc(N2CCN(Cc3c[nH]c4ncccc34)CC2)cc1,inactive,–,inactive,50.1 µM (active),–,–,inactive
O=C(c1cc(O)c(O)c([N+](=O)[O-])c1)c1ccccc1F,inactive,–,–,inactive,inactive,inactive,inactive

SMILES,Potency [1],Potency [2],Potency [3],Potency [4],Potency [5],Potency [6],Potency [7]
c1cnc2c(c1)ccc1cccnc12,inactive,inactive,inactive,inactive,–,3.55 µM (active),–
COc1ccccc1N1CCN(CCCCNS(=O)(=O)c2cccc3c(N(C)C)cccc23)CC1,14.6 µM (active),–,inactive,inactive,–,–,–
CC[C@@H](C)[C@H]1O[C@]2(CC[C@H]1C)C[C@@H]1C[C@@H](CC=C(C)[C@@H](O[C@H]3C[C@H](OC)[C@@H](O[C@H]4C[C@H](OC)[C@@H](O)[C@H](C)O4)[C@H](C)O3)[C@@H](C)C=CC=C3CO[C@@H]4[C@H](O)C(C)=C[C@@H](C(=O)O1)[C@]34O)O2,–,inactive,inactive,–,–,–,inactive
Oc1ccccc1O,inactive,inactive,–,inactive,–,–,inactive
C=CC(N)CCC(=O)O (configuration not stated),inactive,inactive,inactive,inactive,inactive,inactive,–
CCCCCCCCCCCCCCCCCCNC(=O)OCC(COP(=O)([O-])OCC[n+]1ccsc1)OC (configuration not stated),–,inactive,inactive,–,–,–,inactive
NCCCCC(=O)O,inactive,inactive,inactive,inactive,inactive,inactive,–
O=C1NC(O)=NC1(c1ccccc1)c1ccccc1,inactive,–,inactive,inactive,–,–,inactive
COc1ccc(/C=C/C(=O)Nc2ccccc2C(=O)O)cc1OC,inactive,inactive,inactive,–,inactive,–,–
COc1cc(C(O)CO)ccc1OS(=O)(=O)O (configuration not stated),inactive,inactive,inactive,inactive,inactive,inactive,–
O=C1NC(=O)/C(=C/c2ccc(-c3ccc(F)cc3O)o2)S1,–,inactive,inactive,44.7 µM (active),inactive,inactive,inactive
N=c1ccn2c(n1)O[C@H]1[C@H](O)[C@@H](CO)O[C@H]12,–,inactive,inactive,inactive,inactive,–,inactive
Clc1ccc(N2CCN(Cc3cc4ccccn4n3)CC2)cc1,–,inactive,inactive,inactive,inactive,–,inactive
O=C(c1ccc(OCCCc2cnc[nH]2)cc1)C1CC1,–,inactive,inactive,inactive,inactive,inactive,inactive
C[N+]1(C)C2CC(OC(=O)[C@H](CO)c3ccccc3)CC1C1OC12 (some centres not stated),–,inactive,inactive,inactive,inactive,–,inactive
CN1CC(=O)N/C1=N/C(=O)Nc1cccc(Cl)c1,–,inactive,inactive,inactive,inactive,inactive,inactive
CC(N)C(=O)OC(C)(C)Cc1ccc(Cl)cc1 (configuration not stated),–,inactive,inactive,inactive,inactive,inactive,inactive
NS(=O)(=O)C#Cc1ccccc1,–,inactive,inactive,inactive,–,–,inactive
CNc1ncnc2c1ncn2[C@@H]1O[C@H](CO)[C@@H](O)[C@H]1O,–,inactive,inactive,inactive,inactive,–,inactive
CSc1ccccc1N1CCN(CCCCCC(=O)NC2CCCc3ccccc32)CC1 (configuration not stated),–,inactive,inactive,inactive,–,22.4 µM (active),inactive
COc1ccc2c(c1)CCC1C2CC[C@@]2(C)C1CC[C@@H]2NCCCCCCN1C(=O)CCC1=O (some centres not stated),–,inactive,inactive,inactive,–,–,inactive
